# Measured potencies and affinities stand elsewhere. Results filed as inconclusive are left out. Active and inactive are the calls of the source.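 How the source made its calls: active means signal loss with fitted half-maximal concentration at or below twice the top valid tested dose in every test run; inconclusive means runs disagree, flat 30 to 70% signal loss, or poor fit; inactive means all runs flat, opposite direction, or potency beyond limit.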
# Test: HEK293T cytotoxicity, dose response, cytotoxicity control for miR-122 modulator project, cell-based, inhibitor set, cherry-pick, set 2 (AID 720697);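 further: 0% = median of neutral control wells and -100% = MG132 positive control wells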
# Conditions: HEK293T viability, CellTiter-Glo luminescence, 48 h; series mostly up to 26 µM; activity change, negative = cytotoxicity: at the top concentration
row,Structure (SMILES),"activity change, negative = cytotoxicity"
1,COc1ccc(-c2cc(C3CCN(c4ccc(C(C)=O)cc4[N+](=O)[O-])CC3)[nH]n2)cc1,-54.1% (inactive)
2,CN1C(=O)c2cc(NC(=O)c3cccs3)ccc2OC[C@H]2O[C@H](CC(=O)NCC(F)(F)F)CC[C@H]21,127% (inactive)
3,O=C(Nc1ccccc1)N1CCCCN2[C@@H](CO)[C@H](c3ccc(C4=CCCCC4)cc3)[C@@H]2C1,-74% (inactive)
4,COc1cccc(NC(=O)C[C@@H]2CC[C@@H]3[C@@H](COc4ccc(NS(=O)(=O)c5cccc(F)c5)cc4C(=O)N3C)O2)c1,85.1% [at 23.5 µM] (inactive)
5,COCCN(C[C@H]1[C@H](c2ccccc2)[C@@H](CO)N1C(=O)C1CCC1)C(C)=O,162% [at 23.5 µM] (inactive)

# Reference: PubChem BioAssay AID720697 (Broad Institute, 2013)
